# Data reported in PubChem BioAssay (NCATS).
# Where “and” joins values, the source holds several entries; their conditions need not be identical. Equal values may be shown once. Results filed as inconclusive are left out. Entries that show only a call come without a potency. Calls of active or inactive are those of the source. Unless noted, the call rests on the fitted dose curve; in most records, active means well fitted curve in the direction sought with a large enough effect; inconclusive means small, poorly fitted or top-dose-only effect, or another doubt; inactive means no such curve, though single readings can be large; an effect the other way counts as inactive or inconclusive.
# Columns and labels:
# [1] = qHTS assay for small molecule antagonists of peroxisome proliferator-activated receptor delta signaling (AID 588535; active means well fitted inhibition curve with a large enough effect in the signal ratio, with a control signal flat, not every such curve was filed as active; the % refers to the signal ratio;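 on max response: cells co-treated with a PPAR-delta agonist as stimulator during compound exposure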); settings: HEK293T PPARd-UAS-bla, beta-lactamase FRET ratio, 18 h; 460 nm channel
# How it was run: (§1)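 Cell-based beta-lactamase assay in antagonist mode: 4000 HEK293T PPAR-delta-UAS-bla cells per well, 5 hr preincubation then 18 hr compound incubation at 37 C. IC50 obtained by Hill equation fitting.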
# [2] = target: Peroxisome proliferator-activated receptor delta (Homo sapiens) (UniProt Q03181); assay: as above; settings: HEK293T PPARd-UAS-bla, beta-lactamase FRET ratio, 18 h; series mostly up to 76.7 µM
# Sequence of Peroxisome proliferator-activated receptor delta (Homo sapiens) (Q03181 whole entry, looked up): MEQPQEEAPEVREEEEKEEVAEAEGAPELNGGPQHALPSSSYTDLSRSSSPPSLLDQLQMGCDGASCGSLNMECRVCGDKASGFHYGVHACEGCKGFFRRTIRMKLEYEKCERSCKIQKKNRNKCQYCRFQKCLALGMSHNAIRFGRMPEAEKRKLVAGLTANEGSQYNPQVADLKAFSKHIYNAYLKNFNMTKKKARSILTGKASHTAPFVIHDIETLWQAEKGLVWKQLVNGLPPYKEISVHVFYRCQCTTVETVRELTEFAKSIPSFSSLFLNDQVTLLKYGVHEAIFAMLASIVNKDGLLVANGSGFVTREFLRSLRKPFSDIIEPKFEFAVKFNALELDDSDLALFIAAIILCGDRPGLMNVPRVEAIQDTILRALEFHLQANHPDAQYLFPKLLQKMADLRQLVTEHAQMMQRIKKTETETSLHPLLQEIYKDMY
# How it was run: as §1
# [3] = target: Peroxisome proliferator-activated receptor gamma (Homo sapiens) (UniProt P37231); assay: qHTS assay for small molecule agonists of peroxisome proliferator-activated receptor gamma signaling (AID 588536; active means well fitted curve in the direction sought with a large enough effect in the signal ratio, with a control signal flat, not every such curve was filed as active; the % refers to the signal ratio); settings: HEK293 PPARg-UAS-bla, beta-lactamase ratio, 16 h, percent of rosiglitazone response, DMSO as zero; series mostly up to 76.7 µM
# Sequence of Peroxisome proliferator-activated receptor gamma (Homo sapiens) (P37231 whole entry, looked up): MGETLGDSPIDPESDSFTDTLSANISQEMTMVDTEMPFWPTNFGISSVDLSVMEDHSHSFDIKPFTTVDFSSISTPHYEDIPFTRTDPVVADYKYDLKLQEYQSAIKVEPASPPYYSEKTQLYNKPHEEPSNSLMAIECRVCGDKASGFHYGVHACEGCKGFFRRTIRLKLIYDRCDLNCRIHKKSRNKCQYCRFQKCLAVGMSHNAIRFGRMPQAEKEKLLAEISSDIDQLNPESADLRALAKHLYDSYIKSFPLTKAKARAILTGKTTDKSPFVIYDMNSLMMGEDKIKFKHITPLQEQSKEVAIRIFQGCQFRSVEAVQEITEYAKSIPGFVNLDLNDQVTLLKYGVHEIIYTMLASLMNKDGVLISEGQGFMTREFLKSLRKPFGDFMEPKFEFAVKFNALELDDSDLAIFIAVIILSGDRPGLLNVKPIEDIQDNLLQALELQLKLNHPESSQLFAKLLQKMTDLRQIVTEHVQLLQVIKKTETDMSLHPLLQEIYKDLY
# How it was run: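 GeneBLAzer PPAR-gamma-UAS-bla HEK293 cells in 1% charcoal/dextran-treated FBS medium were treated 16 h at 37 C with compounds. Beta-lactamase activity was read by CCF4 ratio (460/530 nm). Response was normalized to 2 uM rosiglitazone (100%) and DMSO, then Hill-fitted for EC50 and efficacy.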
# [4] = qHTS assay for small molecule agonists of retinoid X receptor alpha signaling (AID 588544); settings: HEK293T RXRa-UAS-bla, beta-lactamase reporter, 18 h; 530 nm emission
# [5] = target: Thyroid hormone receptor beta (Homo sapiens) (UniProt P10828); assay: qHTS assay for small molecule agonists of thyroid hormone receptor beta signaling (AID 588545; calls by dose curve); settings: TR-UAS-bla GripTite HEK 293, beta-lactamase ratio, agonist mode, 18 h, percent of T3 response, DMSO as zero; series mostly up to 76.7 µM
# Sequence of Thyroid hormone receptor beta (Homo sapiens) (P10828 whole entry, looked up): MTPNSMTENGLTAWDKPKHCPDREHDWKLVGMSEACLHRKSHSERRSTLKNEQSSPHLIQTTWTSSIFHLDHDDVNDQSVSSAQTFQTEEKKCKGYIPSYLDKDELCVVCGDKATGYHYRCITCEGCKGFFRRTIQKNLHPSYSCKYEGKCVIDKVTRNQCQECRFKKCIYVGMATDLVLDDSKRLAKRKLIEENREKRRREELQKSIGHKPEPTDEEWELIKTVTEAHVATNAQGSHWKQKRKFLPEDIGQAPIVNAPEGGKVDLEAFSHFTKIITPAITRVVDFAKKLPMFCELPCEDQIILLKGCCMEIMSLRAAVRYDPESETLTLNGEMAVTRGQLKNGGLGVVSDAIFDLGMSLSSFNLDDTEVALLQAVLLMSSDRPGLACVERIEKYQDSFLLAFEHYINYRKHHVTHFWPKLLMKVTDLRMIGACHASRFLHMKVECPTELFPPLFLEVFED
# How it was run: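 Efficacy and EC50 values derive from Hill fits of qHTS titration data, normalized to 10 nM T3 and DMSO-only wells. HEK 293 reporter cells were stimulated for 18 hrs at 37 C, with beta-lactamase activity measured by CCF4 fluorescence.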
# [6] = qHTS assay for small molecule antagonists of retinoid X receptor alpha signaling (AID 588546; active means well fitted inhibition curve with a large enough effect in the signal ratio, with a control signal flat, not every such curve was filed as active; the % refers to the signal ratio; further: potency means the concentration at half of the fitted maximal effect;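 on max response: cells stimulated with 9-cis-retinoic acid as agonist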); settings: HEK293T RXRa-UAS-bla, beta-lactamase ratio, antagonist mode; measured here: W530 green channel, cytotoxicity proxy
# How it was run: (§2)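 Beta-lactamase reporter inhibition, read as CCF4 fluorescence ratio (ex 405, em 460/530 nm) after 2 h at RT. HEK293T UAS-bla cells, 2500/well, were stimulated with 9-cis-RA at 500 or 100 nM final alongside test compound for 18 h at 37 C.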
# [7] = target: Retinoic acid receptor RXR-alpha (Homo sapiens) (UniProt P19793); assay: as above; settings: HEK293T RXRa-UAS-bla, beta-lactamase ratio, antagonist mode
# Sequence of Retinoic acid receptor RXR-alpha (Homo sapiens) (P19793 whole entry, looked up): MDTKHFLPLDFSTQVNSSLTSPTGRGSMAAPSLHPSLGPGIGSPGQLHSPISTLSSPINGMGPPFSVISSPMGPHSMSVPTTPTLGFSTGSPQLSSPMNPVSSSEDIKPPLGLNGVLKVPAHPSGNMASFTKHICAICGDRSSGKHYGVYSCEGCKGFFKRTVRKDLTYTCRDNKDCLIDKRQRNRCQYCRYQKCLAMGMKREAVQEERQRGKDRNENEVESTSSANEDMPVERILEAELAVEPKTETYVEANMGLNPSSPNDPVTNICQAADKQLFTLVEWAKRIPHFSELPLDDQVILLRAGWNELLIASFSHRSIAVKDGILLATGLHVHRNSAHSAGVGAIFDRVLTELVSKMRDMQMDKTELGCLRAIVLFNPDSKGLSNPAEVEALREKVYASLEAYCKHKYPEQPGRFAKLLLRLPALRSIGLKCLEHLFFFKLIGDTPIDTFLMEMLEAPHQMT
# How it was run: as §2
# [8] = target: Thyroid hormone receptor beta (Homo sapiens) (UniProt P10828); assay: qHTS assay for small molecule antagonists of thyroid hormone receptor beta signaling (AID 588547; active means well fitted inhibition curve with a large enough effect in the signal ratio, with a control signal flat, not every such curve was filed as active; the % refers to the signal ratio;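 further: cells stimulated with 0.4 nM T3 agonist during compound exposure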); settings: TR-UAS-bla HEK293, beta-lactamase ratio, antagonist mode, 18 h
# How it was run: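 Inhibition of T3-driven (0.4nM final) beta-lactamase reporter activity was measured over 0.59 nM to 92 uM compound after 18 h at 37 C. The cells were GripTite HEK293 TR-UAS-bla in charcoal/dextran-stripped serum, with CCF4 ratio read-out and IC50 from Hill fits.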
# [9] = target: Voltage-gated inwardly rectifying potassium channel KCNH2 (Homo sapiens) (UniProt Q12809); assay: qHTS Assay for Small Molecule Inhibitors of the Human hERG Channel Activity (AID 588834); settings: U2OS BacMam hERG, FluxOR thallium flux fluorescence; series mostly up to 46.1 µM;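 further: lower thallium flux fluorescence means stronger hERG block; nearly all actives have a fitted effect of over 50% in size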; further: potency means the concentration at half of the fitted maximal effect
# Sequence of Voltage-gated inwardly rectifying potassium channel KCNH2 (Homo sapiens) (Q12809 whole entry, looked up): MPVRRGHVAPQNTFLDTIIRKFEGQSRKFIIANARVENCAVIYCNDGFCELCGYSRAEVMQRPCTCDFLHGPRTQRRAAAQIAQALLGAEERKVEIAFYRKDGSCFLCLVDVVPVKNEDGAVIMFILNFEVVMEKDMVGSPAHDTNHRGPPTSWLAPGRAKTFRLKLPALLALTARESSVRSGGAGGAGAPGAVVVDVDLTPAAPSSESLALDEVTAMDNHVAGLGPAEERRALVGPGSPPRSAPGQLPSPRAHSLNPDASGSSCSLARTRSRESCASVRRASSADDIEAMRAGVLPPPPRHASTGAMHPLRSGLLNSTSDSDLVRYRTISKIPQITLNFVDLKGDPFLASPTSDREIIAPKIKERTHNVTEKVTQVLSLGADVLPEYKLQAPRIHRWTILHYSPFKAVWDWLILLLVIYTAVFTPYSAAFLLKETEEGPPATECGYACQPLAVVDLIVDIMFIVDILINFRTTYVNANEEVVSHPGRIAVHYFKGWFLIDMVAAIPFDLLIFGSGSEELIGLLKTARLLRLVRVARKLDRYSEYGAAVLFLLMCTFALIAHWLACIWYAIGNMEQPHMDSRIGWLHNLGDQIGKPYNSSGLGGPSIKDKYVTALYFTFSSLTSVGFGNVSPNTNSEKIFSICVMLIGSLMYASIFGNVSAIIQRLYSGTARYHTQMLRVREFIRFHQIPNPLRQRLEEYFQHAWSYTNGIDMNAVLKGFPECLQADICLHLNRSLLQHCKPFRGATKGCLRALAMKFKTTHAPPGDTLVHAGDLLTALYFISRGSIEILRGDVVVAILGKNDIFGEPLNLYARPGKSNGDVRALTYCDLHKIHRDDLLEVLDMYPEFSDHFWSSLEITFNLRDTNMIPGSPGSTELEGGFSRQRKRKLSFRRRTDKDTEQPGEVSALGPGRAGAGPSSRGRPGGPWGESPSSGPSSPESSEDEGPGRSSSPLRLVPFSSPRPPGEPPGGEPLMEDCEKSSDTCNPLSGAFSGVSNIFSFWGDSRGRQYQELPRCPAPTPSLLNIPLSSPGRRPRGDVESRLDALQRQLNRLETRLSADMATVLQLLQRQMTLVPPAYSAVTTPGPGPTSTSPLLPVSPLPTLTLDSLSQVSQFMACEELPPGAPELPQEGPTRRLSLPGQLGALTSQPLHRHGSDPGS
# How it was run: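 U2OS cells BacMam-transduced with hERG, 2000 cells/well, compound ~10 min at 37 °C before stimulation buffer. FluxOR thallium flux fluorescence read kinetically on FDSS; decrease indicates block; AC50 from Hill fits.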
# [10] = S16 Schwann cell viability assay (CellTiter-Glo assay) (AID 624031); settings: S16 rat Schwann cells viability, 24 h; series mostly up to 57.5 µM;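 further: native untransfected S16 rat Schwann cells; nearly all actives have a fitted effect of over 70% in size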
# How it was run: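 Counter-screen for cytotoxicity: parental S16 rat Schwann cells lacking the PMP22 reporters, treated 24 h with compound, viability from cellular ATP by CellTiter-Glo luminescence, normalized to DMSO (0%) and no-cell wells.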
# [11] = S16 Schwann cell PMP22 intronic element firefly luciferase assay (AID 624032); settings: S16 rat Schwann cells, PMP22 element FLuc, 24 h; series mostly up to 57.5 µM; further: nearly all actives have a fitted effect of over 30% in size
# How it was run: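 Luciferase reporter of PMP22 intronic-element expression in stably transfected S16 rat Schwann cells, read by ONE-Glo luminescence after 24 h compound exposure at 37 C. Activity scaled between DMSO (0%) and positive-control PTC124; concentration-effect curves quality-classified.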
# [12] = target: Glucocorticoid receptor (Homo sapiens) (UniProt P04150); assay: qHTS assay for small molecule antagonists of glucocorticoid receptor signaling (AID 588533; active means well fitted inhibition curve with a large enough effect in the signal ratio, with a control signal flat, not every such curve was filed as active; the % refers to the signal ratio;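 further: cells stimulated with 2 nM dexamethasone as agonist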); settings: HeLa MMTV-bla, GRE beta-lactamase ratio, antagonist mode, 18 h; series mostly up to 76.8 µM
# Sequence of Glucocorticoid receptor (Homo sapiens) (P04150 whole entry, looked up): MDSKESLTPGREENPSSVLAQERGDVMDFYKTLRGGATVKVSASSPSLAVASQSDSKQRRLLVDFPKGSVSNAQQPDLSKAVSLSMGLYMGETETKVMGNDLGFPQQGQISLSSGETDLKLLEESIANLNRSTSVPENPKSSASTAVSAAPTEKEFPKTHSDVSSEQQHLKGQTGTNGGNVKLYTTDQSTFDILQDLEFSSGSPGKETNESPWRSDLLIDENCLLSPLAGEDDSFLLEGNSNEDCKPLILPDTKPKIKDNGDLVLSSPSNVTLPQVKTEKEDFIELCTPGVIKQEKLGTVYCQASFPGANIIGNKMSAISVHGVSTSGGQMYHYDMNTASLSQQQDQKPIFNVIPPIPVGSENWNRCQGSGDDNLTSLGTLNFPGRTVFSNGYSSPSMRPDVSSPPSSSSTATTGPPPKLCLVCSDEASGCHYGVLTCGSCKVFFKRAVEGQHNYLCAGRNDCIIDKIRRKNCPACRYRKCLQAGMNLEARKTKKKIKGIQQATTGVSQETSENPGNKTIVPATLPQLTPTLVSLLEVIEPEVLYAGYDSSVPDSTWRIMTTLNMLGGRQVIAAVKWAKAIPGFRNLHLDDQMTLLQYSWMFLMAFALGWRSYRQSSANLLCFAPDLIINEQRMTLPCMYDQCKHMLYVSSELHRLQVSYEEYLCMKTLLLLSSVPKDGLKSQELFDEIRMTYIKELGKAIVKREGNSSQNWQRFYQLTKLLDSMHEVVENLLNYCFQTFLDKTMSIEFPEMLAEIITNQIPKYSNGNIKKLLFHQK
# How it was run: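 Antagonist-mode qHTS: compound titrations added to GRE-bla HeLa cells, then dexamethasone 2 nM final; 18 h, 37 C. CCF4 FRET fluorescence normalized to dexamethasone and DMSO; IC50 from Hill fit.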
# [13] = target: Luciferin 4-monooxygenase (Photinus pyralis) (UniProt P08659); assay: Biochemical firefly luciferase enzyme assay for NPC (AID 624030);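 further: purified P. pyralis luciferase at 10 nM with luciferin and ATP substrate; nearly all actives have a fitted effect of over 70% in size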; settings: purified P. pyralis luciferase, luminescence, 5 min; series mostly up to 58.6 µM
# Sequence of Luciferin 4-monooxygenase (Photinus pyralis) (P08659 whole entry, looked up): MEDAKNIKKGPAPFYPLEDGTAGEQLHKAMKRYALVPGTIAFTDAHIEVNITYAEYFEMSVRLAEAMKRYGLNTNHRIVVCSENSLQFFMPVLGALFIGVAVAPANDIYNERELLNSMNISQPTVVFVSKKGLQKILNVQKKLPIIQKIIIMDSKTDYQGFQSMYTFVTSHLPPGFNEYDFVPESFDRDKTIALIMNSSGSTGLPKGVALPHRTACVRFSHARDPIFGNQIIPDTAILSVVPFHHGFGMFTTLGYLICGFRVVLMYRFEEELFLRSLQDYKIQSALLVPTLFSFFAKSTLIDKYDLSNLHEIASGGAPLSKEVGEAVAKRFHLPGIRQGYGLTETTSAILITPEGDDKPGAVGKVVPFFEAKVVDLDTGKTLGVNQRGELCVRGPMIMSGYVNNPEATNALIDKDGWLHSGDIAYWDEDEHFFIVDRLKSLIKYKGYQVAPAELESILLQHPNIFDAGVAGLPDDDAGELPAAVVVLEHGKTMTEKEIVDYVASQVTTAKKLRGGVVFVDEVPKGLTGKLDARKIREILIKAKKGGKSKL
# How it was run: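 Direct inhibition of firefly luciferase enzyme (10 nM final, 50 mM Tris Acetate) assessed by luminescence within 5 minutes. Percent activity scaled between DMSO and PTC124 positive control, with concentration-effect curves classified by fit quality and response.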
# [14] = S16 Schwann cell PMP22 intronic element beta-lactamase assay (AID 624044; calls by dose curve; further: nearly all actives have a fitted effect of over 15% in size); settings: S16 rat Schwann cells, PMP22 element beta-lactamase FRET, 24 h; series mostly up to 38.3 µM
# How it was run: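 Rat S16 Schwann cells with beta-Lac driven by a PMP22 intronic element, compound-treated 24 h at 37 °C. LiveBLAzer FRET B/G read: 460 nm normalized to potassium clavulanate vs DMSO; 535 nm FRET as viability; concentration-effect curves classified.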
# [15] = target: Vitamin D3 receptor (Homo sapiens) (UniProt P11473); assay: qHTS assay for small molecule antagonists of vitamin D receptor signaling (AID 588541; calls by dose curve;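 further: receptor activated by calcitriol during compound treatment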); settings: HEK293T VDR-UAS-bla, beta-lactamase ratio, antagonist mode; series mostly up to 76.7 µM
# Sequence of Vitamin D3 receptor (Homo sapiens) (P11473 whole entry, looked up): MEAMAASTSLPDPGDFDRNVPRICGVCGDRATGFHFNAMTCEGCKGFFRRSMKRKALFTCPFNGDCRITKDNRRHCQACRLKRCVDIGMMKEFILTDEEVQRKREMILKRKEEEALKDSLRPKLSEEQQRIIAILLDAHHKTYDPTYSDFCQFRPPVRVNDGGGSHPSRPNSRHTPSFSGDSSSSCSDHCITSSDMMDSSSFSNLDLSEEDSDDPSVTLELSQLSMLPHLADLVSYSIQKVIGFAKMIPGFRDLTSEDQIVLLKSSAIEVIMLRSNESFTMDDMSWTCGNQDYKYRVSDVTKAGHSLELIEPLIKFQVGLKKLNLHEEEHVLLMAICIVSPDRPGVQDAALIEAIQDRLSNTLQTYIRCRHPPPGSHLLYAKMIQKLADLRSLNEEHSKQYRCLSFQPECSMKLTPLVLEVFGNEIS
# How it was run: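 Antagonist-mode beta-lactamase reporter assay: HEK293T VDR-UAS-bla cells were exposed to titrated compound alongside 1-alpha,25-dihydroxyvitamin D3 at 3 nM final for 16 h. Values were normalized to the 50 nM agonist control and DMSO basal, with IC50 and efficacy from Hill equation fits.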
# [16] = target: Vitamin D3 receptor (Homo sapiens) (UniProt P11473); assay: qHTS assay for small molecule agonists of vitamin D receptor signaling (AID 588543; calls by dose curve); settings: HEK293T VDR-UAS-bla, beta-lactamase ratio, 16 h; series mostly up to 76.8 µM
# How it was run: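 VDR-UAS-bla HEK293T cells, 2000/well, 2% charcoal-stripped FBS; compound titration 16 h at 37 C; CCF4 beta-lactamase ratio read. Normalized to 50 nM 1-alpha,25-dihydroxyvitamin D3 (100%) and DMSO; Hill fit gives EC50, efficacy.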
compound,measurement,setting,value
ClC=C(Cl)Cl,max response,[1],-19.2% and 28.8%
same,outcome,[2],inactive
same,outcome,[3],inactive
same,max response,[4],-19%
same,outcome,[5],inactive
same,max response,[6],-0.484% and -8.25%
same,max response,[7],5.36% (inactive) and -18.5% (inactive)
same,activity change % (negative = inhibition),[8],-2.56% (inactive)
same,Potency,[9],inactive
same,Potency,[10],inactive
same,Potency,[11],inactive
O=[N+]([O-])c1ccccc1,Potency,[12],inactive
same,max response,[1],3.64%
same,outcome,[2],inactive
same,outcome,[3],inactive
same,max response,[4],-10.6% and -11.5%
same,outcome,[5],inactive
same,max response,[6],-18.4%
same,max response,[7],-0.8% (inactive)
same,activity change % (negative = inhibition),[8],-11.4% (inactive)
same,Potency,[9],inactive
same,Potency,[13],inactive
same,Potency,[10],inactive
same,Potency,[11],inactive
same,Potency,[14],inactive
COC(COC(N)=O)C1=C(N2CC2)C(=O)C(C)=C(N2CC2)C1=O (centres undefined),Potency,[9],inactive
CC(=O)Oc1ccc2c3c1O[C@H]1[C@@H](OC(C)=O)C=C[C@H]4[C@@H](C2)N(C)CC[C@@]341,Potency,[9],inactive
CCN(CC)C(=O)N[C@H]1C[C@@H]2c3cccc4[nH]cc(c34)C[C@H]2N(C)C1,Potency,[9],inactive
C[C@]12CC[C@H]3[C@@H](CC[C@@]45O[C@@H]4C(O)=C(C#N)C[C@]35C)[C@@H]1CC[C@@H]2O,Potency,[9],inactive
COc1ccc(OC)c([C@@H](O)[C@H](C)N)c1,Potency,[9],inactive
CN(C)[C@@H]1C(=O)C(C(N)=O)=C(O)[C@@]2(O)C(=O)C3=C(O)c4c(O)ccc(Cl)c4[C@@](C)(O)[C@H]3C[C@@H]12,Potency,[9],inactive
CO[C@H]1[C@@H](O)C[C@H](O[C@H]2[C@@H](O)C[C@H](O[C@H]3[C@@H](O)C[C@H](O[C@H]4CC[C@@]5(C)[C@H](CC[C@@H]6[C@@H]5C[C@@H](O)[C@]5(C)[C@@H](C7=CC(=O)OC7)CC[C@]65O)C4)O[C@@H]3C)O[C@@H]2C)O[C@@H]1C,Potency,[9],inactive
CCN(CC)CCO[C@H]1CC[C@@]2(C)C(=CC[C@@H]3[C@@H]2CC[C@]2(C)C(=O)CC[C@@H]32)C1,Potency,[9],inactive
C[C@H]1CC[C@]2(NC1)O[C@H]1C[C@H]3[C@@H]4CC[C@H]5C[C@@H](O)CC[C@]5(C)[C@H]4CC[C@]3(C)[C@H]1[C@@H]2C,Potency,[9],inactive
C[N+]1([O-])[C@@H]2CC[C@H]1CC(OC(=O)C(CO)c1ccccc1)C2 (some centres undefined),Potency,[9],inactive
O=Cc1ccco1,Potency,[15],inactive
same,outcome,[16],inactive
same,max response,[4],-14.8%
same,outcome,[5],inactive
same,max response,[6],9.13%
same,max response,[7],-1.1% (inactive)
same,activity change % (negative = inhibition),[8],-3.01% (inactive)
same,Potency,[9],inactive
same,Potency,[13],inactive
same,Potency,[10],inactive
same,Potency,[11],inactive
same,Potency,[14],inactive
CC(=O)O[C@H]1CC[C@@]2(C)C(=CC[C@@H]3[C@@H]2CC[C@]2(C)C(=O)CC[C@@H]32)C1,Potency,[9],inactive
CN(C)[C@H](Cc1ccccc1)c1ccccc1,Potency,[9],inactive
CC(=O)[C@H]1CC[C@H]2[C@@H]3CC[C@@H]4C[C@H](O)CC[C@]4(C)[C@H]3CC[C@]12C,Potency,[9],inactive
C[C@]12CC[C@H](O)C[C@H]1CC[C@@H]1[C@@H]2CC[C@]2(C)[C@@H](c3ccc(=O)oc3)C[C@H]3O[C@]132,Potency,[9],inactive
CC1(C)[C@H](C=C(Cl)Cl)[C@H]1C(=O)OCc1c(F)c(F)cc(F)c1F,Potency,[9],inactive
CC(C)CC(NP(=O)(O)O[C@@H]1O[C@@H](C)[C@H](O)[C@@H](O)[C@H]1O)C(=O)NC(Cc1c[nH]c2ccccc12)C(=O)O (some centres undefined),Potency,[9],inactive
Cc1cccc(C(C)c2cnc[nH]2)c1C (centres undefined),Potency,[9],inactive
CC[C@H](C)[C@H]1O[C@]2(C=C[C@@H]1C)C[C@@H]1C[C@@H](C/C=C(\C)[C@@H](O[C@H]3C[C@H](OC)[C@@H](O[C@H]4C[C@H](OC)[C@@H](O)[C@H](C)O4)[C@H](C)O3)[C@@H](C)/C=C/C=C3\CO[C@@H]4[C@H](O)C(C)=C[C@@H](C(=O)O1)[C@]34O)O2,outcome,[16],inactive
same,max response,[6],-21.4%
same,Potency,[7],12.6 µM (active)
same,Potency,[9],inactive
C[C@H]1CC[C@]2(NC1)O[C@H]1C[C@H]3[C@@H]4CC[C@H]5C[C@@H](O[C@@H]6O[C@H](CO)[C@H](O[C@@H]7O[C@H](CO)[C@@H](O)[C@H](O[C@@H]8OC[C@@H](O)[C@H](O)[C@H]8O)[C@H]7O[C@@H]7O[C@H](CO)[C@@H](O)[C@H](O)[C@H]7O)[C@H](O)[C@H]6O)CC[C@]5(C)[C@H]4CC[C@]3(C)[C@H]1[C@@H]2C,Potency,[9],15.8 µM (active)
CC(C)Nc1ccc(Nc2ccccc2)cc1,outcome,[16],inactive
same,outcome,[5],inactive
CC(=O)OCC(=O)[C@H]1CC[C@H]2[C@@H]3CC[C@H]4C[C@H](O)CC[C@]4(C)[C@H]3C(=O)C[C@]12C,Potency,[9],inactive
N#CC(C#N)=Cc1cc(O)c(O)c(O)c1,Potency,[9],inactive
OC[C@@H](O)[C@H]1O[C@@H]2O[C@@H](C(Cl)(Cl)Cl)O[C@@H]2[C@H]1O,Potency,[9],inactive
